Experimental data: PubChem BioAssay (NCI)
Compounds without any hit were thinned out: in the full panel of roughly 79,000, 15% have a hit. Activity calls are given as the source filed them. Rule as the data show it: active = growth inhibition above about 70%; inactive = the rest.

What was measured:
[1] = NCI Yeast Anticancer Drug Screen. Data for the rad50 strain (AID 155);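 also: 0% = growth of vehicle-only cultures of the same strain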; conditions: S. cerevisiae rad50 strain growth inhibition; at 50.0 µM; hits give high values
In short: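 Relative growth inhibition (compound vs vehicle) was measured in yeast with a defined repair-gene alteration.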

[2] = NCI Yeast Anticancer Drug Screen. Data for the mec2-1 strain (AID 157); conditions: S. cerevisiae mec2-1 strain, at 50.0 µM, hits give high values
In short: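 Using mec2-1 yeast: add compound, measure growth, express inhibition versus vehicle-treated cultures.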

[3] = NCI Yeast Anticancer Drug Screen. Data for the sgs1 mgt1 strain (AID 161);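 also: 0% = growth of cultures given vehicle only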; conditions: S. cerevisiae sgs1 mgt1 strain, at 50.0 µM, hits give high values
In short: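 Compounds are added to genetically altered yeast, and growth is compared with cultures given vehicle alone to give percent inhibition.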

[4] = NCI Yeast Anticancer Drug Screen. Data for the cln2 rad14 strain (AID 165);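 also: 0% = growth equal to vehicle treated cultures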; conditions: S. cerevisiae cln2 rad14 strain, at 50.0 µM, hits give high values
In short: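 Yeast strain cln2 rad14, bearing defects in cell cycle control and DNA repair, serves as the test system; values reflect growth inhibition compared with vehicle.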

[5] = NCI Yeast Anticancer Drug Screen. Data for the bub3 strain (AID 167); conditions: S. cerevisiae bub3 mutant strain, at 50.0 µM, hits give high values
In short: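 Screening used yeast with an engineered genetic alteration affecting cell cycle control. Compound-exposed cultures were compared with vehicle cultures, and reduced growth was taken as inhibition.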

[6] = NCI Yeast Anticancer Drug Screen. Data for the mlh1 rad18 strain (AID 175); conditions: S. cerevisiae mlh1 rad18 strain growth inhibition; at 50.0 µM; hits give high values
In short: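 Steps: expose repair-defective yeast to compound; measure growth; express inhibition against vehicle-treated controls.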

Measured: growth inhibition

O=C1N(CCN2CCC3(CC2)OCCO3)CCN1c1cc(Cl)cc(Cl)c1
inactive: [1] 56.9% | [2] 25.4% | [3] 51% | [4] 34.3% | [5] 24.6% | [6] 37.8%

Fc1ccc(N2CSC(=S)N(c3ccc(F)cc3F)C2)c(F)c1
inactive: [1] 8.95% | [2] -5.7% | [3] 31.5% | [4] 6.8% | [5] 28.9% | [6] 18.8%

O=C(O)/C(=C/c1ccccc1)c1ccccc1
inactive: [1] -9.3% | [2] -45% | [3] -30.3% | [4] -23.1% | [5] -33.5% | [6] 26.8%

O=C(N(Cc1ccccc1)c1ccccc1)C(Cl)(Cl)Cl
inactive: [1] 65.4% | [4] 30.1% | [5] 67%
active: [2] 76.8% | [3] 78% | [6] 78%

CC1(c2cccc3ccccc23)OC(=O)c2cccc(F)c21 (stereo unspecified)
inactive: [1] -10.9% | [2] -7.1% | [3] -16.1% | [4] 23.4% | [5] 7.6% | [6] 0.55%

COc1cccc(C2N=NC3=C(CCCC3)N2O)c1O (stereo unspecified)
inactive: [1] 14.4% | [2] 11% | [3] 10.2% | [4] 21.4% | [5] 25.1% | [6] 19.5%

CN(C)C(=O)OC1CCCCC1
inactive: [1] -8.1% | [2] -9.4% | [3] -18.8% | [4] -18.7% | [5] -19.6% | [6] -12.6%

C/C=C/C=C1/OC(C)=C(C(=O)OCC)C1=O
inactive: [1] 7.95% | [2] -15.6% | [3] 6.55% | [4] 11.4% | [5] -8.95% | [6] -1.9%

COc1ccc2c(c1)OC(C)(C)C(c1ccccc1)=C2c1ccc2c(c1)NCCO2
inactive: [1] 1% | [2] -2.35% | [3] 11.1% | [4] -38.5% | [5] -22.6% | [6] 32.2%

c1ccc2c(c1)ccc1c2ccc2c1cc1ccccn12
inactive: [1] -4.2% | [2] 7.45% | [3] -13.2% | [4] -14.7% | [5] -20.3% | [6] 0.8%

Cc1ccc(C(=Nc2ccccc2)N=S(c2ccccc2)c2ccccc2)cc1
inactive: [1] -2.2% | [2] 5.6% | [3] -19% | [4] -16.1% | [5] 2.55% | [6] -30.6%

Cn1nc(-c2ccccc2)c(-c2ccccc2)c(C#N)c1=O
inactive: [1] 0.05% | [2] -3.55% | [3] 0.4% | [4] -22.6% | [5] -1.8% | [6] 0.8%

NC(=O)CC(N)C(=O)NC(Cc1ccccc1)C(=O)NC(Cc1ccccc1)NC(=O)C(Cc1c[nH]c2ccccc12)C(=O)O (stereo unspecified)
inactive: [1] -18.6% | [2] 8.05% | [3] -11.1% | [4] -13.2% | [5] 1.85% | [6] 1.95%

O=[N+]([O-])c1ccc(N/N=C/C(Br)(Br)Br)c([N+](=O)[O-])c1
inactive: [1] -5.85% | [2] -0.65% | [3] -21.2% | [4] -11.9% | [5] -14.4% | [6] -27.9%

c1ccc2c(c1)nn1c3ccc4nonc4c3[n-][n+]21
inactive: [1] 1.2% | [2] -0.5% | [3] 25.9% | [4] 13.2% | [5] 31.4% | [6] -11.4%

CCOc1ccc(NC(=S)NC=C(C(N)=O)C(N)=O)cc1
inactive: [1] -47.3% | [2] -41.3% | [3] -10.7% | [4] 19.2% | [5] 3.9% | [6] -22.6%

CCOC(=O)NN(C(=O)OCC)C(C(=O)C1=CCCCC1)N(NC(=O)OCC)C(=O)OCC
inactive: [1] -9.95% | [2] -1.15% | [3] 4.5% | [4] 0.2% | [5] 0.3% | [6] -2.85%

O=[N+]([O-])c1ccc(-c2nnc(C34CC5CC(CC(C5)C3)C4)o2)cc1
inactive: [1] -26.7% | [2] -1.2% | [3] -13.4% | [4] -5.9% | [5] -11.2% | [6] -30.1%

OC/C(I)=C(I)\C(I)=C(\I)CO
active: [1] 99.2% | [2] 99.3% | [3] 99.5% | [4] 99.4% | [5] 98.7% | [6] 99.4%

NC(=Nc1ccc([N+](=O)[O-])cc1)c1ccccc1
inactive: [1] 6.95% | [2] 1.6% | [3] -4.05% | [4] -11.9% | [5] 8.3% | [6] 9.65%

CCCCCCCCCCCCCCCCCC(=O)Oc1c(C(C)(C)C)cc([N+](=O)[O-])c(C)c1[N+](=O)[O-]
active: [1] 98.2% | [2] 99.2% | [3] 98.8% | [4] 98.9% | [5] 99.2% | [6] 98.2%

CCCCSc1nc2ccc(N=Cc3ccccc3O)cc2s1
inactive: [1] -19.6% | [2] -11.2% | [3] -4.45% | [4] -17.7% | [5] -5.75% | [6] -22.4%

CC(=O)Nc1cc2c3c(c1)CCCN3CCC2
inactive: [1] -24.4% | [2] -14.8% | [3] -38.2% | [4] 25.9% | [5] 27.6% | [6] -3.6%

CCOC(Nc1ccc(Cl)cc1Cl)C(=O)c1ccccc1 (stereo unspecified)
inactive: [1] 8.65% | [2] 6.05% | [3] -2.8% | [4] 1.85% | [5] 11.8% | [6] 1.8%

O=[N+]([O-])c1ccc(Sc2cccs2)c([N+](=O)[O-])c1
inactive: [1] -12.8% | [2] 28.9% | [3] 18.9% | [4] 4.1% | [5] 13.9% | [6] 57%

COc1ccc(C(O)C(CN(C)C)CN(C)C)cc1 (stereo unspecified)
inactive: [1] -0.75% | [2] -19.6% | [3] 6.65% | [4] 8.15% | [5] 8.7% | [6] 10.8%

O=C(O)C(Br)C(Br)C(=O)Nc1cccc(Cl)c1 (stereo unspecified)
inactive: [1] 0.5% | [2] -47.2% | [3] 21.2% | [4] -27.8% | [5] 5.75% | [6] 20.2%

COc1cc(C(OC(C)=O)OC(C)=O)c(Cl)c(Cl)c1OC(C)=O
inactive: [1] 16.7% | [2] -2.25% | [3] 9.35% | [4] -5.3% | [5] 12.2% | [6] 18.6%

O=c1[nH]nc(SCc2ccccc2)c2nncn12
inactive: [1] 2.45% | [2] 3.1% | [3] 6.35% | [4] 23.4% | [5] 6.55% | [6] 20.1%

COc1cc(-c2cccs2)sc1-c1cccs1
inactive: [1] 10.4% | [2] -7.15% | [3] 31.4% | [4] 8.95% | [5] 19.6% | [6] 13.2%

Nc1ccc(S(=O)(=O)CC(=O)N2CCOCC2)cc1
inactive: [1] 6.2% | [2] -10.8% | [3] 8.3% | [4] 17.9% | [5] 4.95% | [6] 22.5%

CC(=O)C1C(=O)OC2C3C=CC(C3)C2C1=O (stereo unspecified)
inactive: [1] 14.9% | [2] 21.1% | [3] 0.9% | [4] -4.7% | [5] 20.1% | [6] 42.6%

Cc1cccc(-n2c(N)cc(=O)[nH]c2=S)n1
inactive: [1] -11.5% | [2] -2.2% | [3] -7.8% | [4] -38.4% | [5] -10.1% | [6] -4.15%

CCOC1C=CCCO1 (stereo unspecified)
inactive: [1] 20% | [2] -2.7% | [3] 8.65% | [4] -6.55% | [5] -7.2% | [6] 5.65%

CCOC(=O)C(C(=O)OCC)C(C(=O)OCC)C(=O)OCC
inactive: [1] -22.7% | [2] 4.45% | [3] -6.2% | [4] -9.65% | [5] -14.5% | [6] -9.05%

CS(=O)(=O)c1ccc(N2CCCCC2)c([N+](=O)[O-])c1
inactive: [1] 29.9% | [2] 6.05% | [3] 27.6% | [4] 16.7% | [5] 10.9% | [6] -4.9%

Cc1ccnc(NC(=O)Nc2ccc(C)cc2[N+](=O)[O-])c1
inactive: [1] 18.4% | [2] 26.7% | [3] 20.4% | [4] 8.35% | [5] 18.1% | [6] 24%

NC(=O)NC(=O)N/N=C/c1ccccc1
inactive: [1] 23.2% | [2] 2.4% | [3] 2.8% | [4] 4.15% | [5] 7.6% | [6] 14.9%

O/N=C/C(=Nc1cccc2ccccc12)NO
inactive: [1] -11.1% | [2] -12.8% | [3] -12.1% | [4] -10.3% | [5] -5.7% | [6] 13.9%

CC(C)(N=NC(C)(C)C(=O)NCCO)C(=O)NCCO
inactive: [1] -6.15% | [2] -6.65% | [3] 0.85% | [4] 19.7% | [5] 2% | [6] -0.65%

CCCC(=O)NC(NC1CCCCC1)(C(=O)OCC)C(F)(F)F (stereo unspecified)
inactive: [1] -17.3% | [2] -0.15% | [3] -15.6% | [4] 18.4% | [5] -7.25% | [6] -45.1%
